39 molecules from PubChem BioAssay (NCI) can be followed below.

Where “and” joins values, the source holds several entries; their conditions need not be identical. Identical values can stand only once. The panel holds about 79,000 compounds, 15% with a hit somewhere; the sample as a whole holds those more often. Calls of active or inactive are those of the source. Cut-off read from the data, not from the text of the source: active = growth inhibition above about 70%; inactive = the rest.

This experiment can be described thus: NCI Yeast Anticancer Drug Screen. Data for the sgs1 mgt1 strain (AID 161).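 Note: 0% = growth of cultures given vehicle only.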 Particulars: S. cerevisiae sgs1 mgt1 strain, active compounds read high; at 50.0 µM unless noted. The essentials:
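Yeast cells carrying a defined DNA-repair defect were exposed to test compounds. Growth inhibition was measured relative to vehicle-treated controls.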
As for `CCOC(=O)Nc1ccccc1OCC`, the growth inhibition was -4.3% (inactive). `ClC(Cl)(Cl)c1ncnc2nc[nH]c12`: the growth inhibition is 0.5% (inactive). Consider `CNC(=S)NCOCCOC(C)=O`, for which the growth inhibition was 15.2% (inactive). The value for `NC(Cc1cc(Br)c(Oc2ccc(O)cc2)c(Br)c1)C(=O)O` (centres undefined) was -9.1% (inactive). `O=[N+]([O-])c1ccc(S(=O)(=O)O)cc1`: the growth inhibition was 37.5% (inactive). The value for `CCCSc1nc(C(=O)O)cc(=O)[nH]1` was -4.8% (inactive). In the case of `CC(=O)N(C)c1ccccc1` it was -16.4% (inactive); in that of `O=C(O)c1cc([N+](=O)[O-])c(O)c2ccccc12`, 6.1% (inactive); in that of `COC(=O)C1=C2C3(O)CC4CC5C3CCC(C)N5C24C2CCCC(OC)C2C1OC(=O)c1ccccc1` (centres undefined), 17.9% (inactive). On to `CCCC(=O)OCC1OC(n2cc(F)c(=O)[nH]c2=O)CC1OC(=O)CCC` (centres undefined), for which the growth inhibition is 13.9% (inactive).

On to `O=[N+]([O-])c1cccc(Br)c1`, for which the growth inhibition was -10.7% (inactive). In the case of `COC(=O)/C=C(/Sc1nc(Cl)c(Cl)nc1N)C(=O)OC` (tested in a mixture with another compound) it was 10.7% (inactive); in that of `CC(C)(C)NC(=O)C(Br)c1ccccc1` (centres undefined), 33.8% (inactive).

In the case of `C=C1CC2C=CC1C2` (centres undefined), the growth inhibition was 1.3% (inactive). As for `O=S(=O)(O)c1cc(N=[N+]([O-])c2ccc(N=Nc3ccccc3)cc2S(=O)(=O)O)ccc1/C=C/c1ccc(N=[N+]([O-])c2ccc(N=Nc3ccccc3)cc2S(=O)(=O)O)cc1S(=O)(=O)O`, the growth inhibition is 9.8% (inactive). For `CC(C)(C)c1ccc(C(C)(C)C)c(N2C(=O)c3ccc4c5ccc6c7c(ccc(c8ccc(c3c48)C2=O)c75)C(=O)N(c2cc(C(C)(C)C)ccc2C(C)(C)C)C6=O)c1`, the growth inhibition is -4.25% (inactive). In the case of `CO[C@@H]1C2=CC=CC=C[C@H]2n2c(=O)n(-c3ccccc3)c(=O)n21` it was 18.4% (inactive); in that of `Nc1nc(N)c2[nH]cnc2n1`, 3.65% (inactive) and -1.85% (inactive); in that of `CCOC(=O)c1ccc2c(c1)C(=O)c1cc([N+](=O)[O-])ccc1-2`, 4.8% (inactive). Take `N#CCCOc1ccc(N)cc1`: the growth inhibition was 7.15% (inactive). In the case of `O=C1NCC2(CCNCC2)N1` it was 6.45% (inactive); in that of `CCCCc1cc(C(=O)OC/C(C)=N/NC(N)=O)c2ccccc2n1`, 18.9% (inactive); in that of `Nc1cc(C(=O)O)[nH]c(=O)n1`, -20.2% (inactive). In the case of `O=c1c2ccccc2c(=O)n2n1-c1cccc(c1)CSSCc1cccc-2c1`, the growth inhibition is -10.6% (inactive). The value for `O=C(O)COc1ccc(F)cc1F` was 1.65% (inactive); that for `Cc1ccc(S(=O)(=O)c2ccccc2)cc1` was -22.5% (inactive) and 23% (inactive). The value for `CCCCCCCCCCCC(O)C(C)(C)C` (centres undefined) was -12.6% (inactive). In the case of `CC1(O)CC(=O)c2c(cc3ccc(-c4c5c(c(O)c6c(O)cccc46)C(=O)CC(C)(O)C5)c(O)c3c2O)C1` (centres undefined) it was 35.5% (inactive). Take `N#C/C(=C\c1ccc(Cl)cc1Cl)C(=O)N/N=C/c1ccc(Cl)cc1Cl`: the growth inhibition was 27.8% (inactive). `O=C1C2CCC2C(=O)N1c1ccc2ccccc2c1` (centres undefined): the growth inhibition was 0.35% (inactive).

Consider `Cc1cc(O)c(C)cc1O`, for which the growth inhibition is -2.85% (inactive).

For the molecule `C[N+](C)(CCCCCCCCCC[N+](C)(C)CC(=O)c1ccccc1)CC(=O)c1ccccc1`, the growth inhibition was 24.7% (inactive).

Consider `CCCCN1C(=O)NC(Cc2ccccc2)C1=O` (centres undefined), for which the growth inhibition was -13.2% (inactive).

With `CCCCCCCCCCCC[N+](C)(C)C(C)Cc1ccccc1` (centres undefined), the growth inhibition is 89.8% (active). `O=S(=O)(O)c1cc(O)c(S(=O)(=O)O)cc1O`: the growth inhibition was 1.7% (inactive). As to `CC(C)CC1N=C(NN=C(CCl)CCl)OP1(=O)NCCCCCCNP1(=O)OC(NN=C(CCl)CCl)=NC1CC(C)C` (centres undefined), the growth inhibition was 2.95% (inactive). On to `O=C1CC2c3ccccc3CCN2C2=C1CCC2` (centres undefined), for which the growth inhibition is -0.4% (inactive).

Take `O=Nc1c(S(=O)(=O)O)cc2cc(S(=O)(=O)O)ccc2c1O`: the growth inhibition was 45.2% (inactive). In the case of `Cc1ccc(S(=O)(=O)NC(CCC(=O)N2CCOCC2)C(=O)O)cc1` (centres undefined) it was 7.15% (inactive).
